Shown are actives, neighbours in structure and some others; about 7.3% of the full set was active somewhere.
FMDV inh: antivirals against foot and mouth disease virus; FMDV antiviral cell-based qHTS; Potency, µM (titrated, usually from 57.9 µM), usual class: inhibitors; 1.2% of 410,000 active; AID 1159524; calls by dose curve; tested in HEK293T cells; further: read-out not given here; nearly all actives have a fitted effect of over 45% in size
Vaccinia mCherry: inhibitors of vaccinia virus infection (mCherry reporter signal). Vaccinia virus mCherry reporter infection, fluorescence. Potency, µM (highest dose often 36.5 µM), hits mostly inhibitors. 0.63% of 310,000 active; calls by dose curve; tested in A549 cells; further: nearly all actives have a fitted effect of over 35% in size
HCMV antiviral: inhibitors of human cytomegalovirus. HFF cells, HCMV-luciferase reporter, 72 h; hits give low values. activity change, negative = inhibition, % at 57.5 µM. 4.5% of 410,000 active; in the data active means activity change below about -60%; inconclusive means no clear call, values can overlap the other calls; inactive means above about -39%
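Two compound doses tested in HFFs infected with HCMV-luciferase, MOI 1 PFU/cell, 72 h at 37C. Lysate luminescence read with OneGlo; data normalized against buffer-only and 10uM Salinomycin inhibitor controls.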
Vaccinia Venus: vaccinia inhibition (Venus reporter) | AID 720580 | 0.46% of 330,000 active | Potency, µM (titrated, usually from 36.5 µM), actives largely listed as inhibitors | Vaccinia virus Venus reporter expression, fluorescence; calls by dose curve; tested in A549 cells; further: nearly all actives have a fitted effect of over 30% in size
HCV inh: inhibitors of hepatitis C virus infection; Huh7.5.1 HCVcc-Cre infection, luciferase reporter, 44 h; Potency, µM (titrated, usually from 41.8 µM), hits mostly inhibitors; 3.4% of 340,000 active; AID 651820; active means well fitted inhibition curve with a large enough effect; inconclusive means small, poorly fitted or top-dose-only effect, or another doubt; inactive means no such curve, though single readings can be large or run the other way
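Luciferase read-out (15 sec integration) after a 15 min room-temperature substrate step quantifies HCVcc-Cre infection. Cells, 1,000 per well, had compound added 4 h post-plating, then virus at ~0.5 moi, and were cultured 44 h.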
A number is an active result; 0 = inactive; ? = inconclusive; - = no result given; [ ] = dose if it differs, or a comment.

SMILES	FMDV inh	Vaccinia mCherry	HCMV antiviral	Vaccinia Venus	HCV inh
CC(=O)c1ccc(NC(=O)CN(C)S(=O)(=O)c2cccc3nsnc23)cc1	0	0	0	0	-
O=C(CSc1nc(Cc2ccccc2)nc2ccccc12)c1ccc2c(c1)OCCO2	?	0	?	0	?
O=c1cc(-c2ccc(O)cc2)oc2c1ccc1ccccc12	0	-	0	-	0
NC(=O)c1nn(CC(=O)Nc2cccc(S(=O)(=O)N3CCCC3)c2)c(=O)c2ccccc12	0	-	0	-	11.2µM
CC(C)c1ccc(NC(=O)C2CCC(CNC(=O)[C@@H]3Cc4ccccc4CN3)CC2)cc1 (some centres not stated)	0	0	0	0	14µM
O=C(Nc1ccccc1N1CCCCC1)C1CCN(S(=O)(=O)c2ccccc2C(F)(F)F)CC1	0	0	-61	0	?
CCCCCCCCCCCCC[N+](C)(C)Cc1ccccc1	28µM	11µM	-	11µM	-
COc1cc2[nH]c(=S)nc(NC3CCCCCC3)c2cc1OC	?	0	-74.0	0	?
Nc1ccn(C2OC(COC(=O)C34CC5CC(CC(C5)C3)C4)C(O)C2O)c(=O)n1 (configuration not stated)	0	0.32µM	-97	?	0
NC(=O)NN=C1CCC(O)CC1CC(=O)O (configuration not stated)	-	-	0	-	-
Cc1ccc(S(=O)(=O)c2nnn3c2nc(N2CCN(c4ccc(F)cc4)CC2)c2cc(Cl)ccc23)cc1C	0	0	0	0	-
COc1ccc2nc(C)[nH]c(=O)c2c1	0	0[1.46 µM]	0	0	0
O=C(NCc1ccccn1)c1cnn(-c2nccc(-c3cccs3)n2)c1C1CC1	0	0	-	0	-
Cc1cc(OCCn2cc(C(=O)c3ccco3)c3ccccc32)ccc1Cl	0	0	0	0	-
COc1ccc(S(=O)(=O)N2CCN(CCCOc3ccc(F)cc3)CC2)cc1OC	?	0	?	0	11µM
O=C(Nc1cccc(Cl)c1)Nc1nccs1	0	-	0	-	0
CC(=O)c1c(C)[nH]c(C(=O)OCC(=O)Nc2ccccc2Cl)c1C	18µM	?	0	0	?
CCCCNC(=O)c1nc2cc(C)c(C)cc2nc1-c1cccc(OC)c1	-	-	0	-	-
O=C(O)c1cccc(NCc2ccncc2)c1	-	-	-61	-	-
O=C(CCN1CCCCCC1)Nc1cccc(Cl)c1	0	0	-60	0	0
CCC1CN(C(=O)Nc2cc(Cl)c(OC)cc2OC)c2ccccc2O1 (configuration not stated)	0	0	0	0	-
CCC1CN(CC(=O)NC(C)c2c(C)nn(C)c2C)Cc2cc(OC)ccc2O1 (configuration not stated)	0	0	-	0	-
CC(=O)OCCN1c2ccccc2Sc2cnccc21	0	0	?	0	-
Cc1cc(NC(=O)CSc2nc(-c3cccc(F)c3)nc3c2c(=O)n(C)c(=O)n3C)no1	0	0	0	0	-
Cc1ccc(O)c(C(CC(=O)NCc2cccnc2)c2ccccc2)c1 (configuration not stated)	0	0	0	0	0
CN(C)S(=O)(=O)c1cccc(C(=O)NC2CCSc3ccccc32)c1 (configuration not stated)	0	0	0	0	0
O=C(Nc1ccc(F)c(F)c1)c1cc(S(=O)(=O)NCc2ccc3c(c2)OCO3)ccc1F	0	0	0	0	-
CC(/C=N/n1c(-c2cccnc2)n[nH]c1=S)=C\c1ccccc1	0	0	-77	0	0
CN(C(=O)CSc1cc(C(=O)c2nccn2C)c2ccccc2n1)c1ccccc1	0	0	-99	0	0
COc1cc(/C=C(/NC(=O)c2ccccc2)C(=O)Nc2ccc(O)cc2)c([N+](=O)[O-])cc1OC	0	0	-73	0	0

Assay outcomes as filed in PubChem BioAssay.
